IMPase Li cell: membrane-permeable IMPase blocker, potentiated with lithium. CHO-M1 cells, IP1 TR-FRET (IP-One), carbachol + lithium. Potency, µM (doses to about 59.4 µM), inactives show at the top dose activity, negative = IMPase inhibition, most hits filed as inhibitors. hit rate 0.35% among 210,000. AID 1457;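 also: IP1 builds up when IMPase is blocked and the TR-FRET signal falls; plate controls were basal vehicle for no effect and high inhibitor control for full effect; nearly all actives have a fitted effect of over 50% in size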
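Readout is a homogeneous TR-FRET IP1 immunoassay (Ex 320, Em 665 and 620), where raised cytosolic IP1 lowers signal. Cells were CHO-M1 treated 30 min at 37C with test compounds plus a little lithium; AC50 values came from Hill-equation fitting.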
NPSR antagonist: antagonists of human neuropeptide S receptor cAMP signaling | Q6W5P4 | CHO-NPSR cells, cAMP TR-FRET, antagonist mode | Potency, µM (titrated, usually from 38.3 µM), inactives show at the top dose activity change, negative = inhibition, most hits filed as inhibitors | hit rate 1% among 220,000; also: % is scaled to controls: 0 for no effect and ±100 for the full control effect; nearly all actives have a fitted effect of over 50% in size
JMJD2E inh: blocks human JMJD2E demethylase activity; B2RXH2; JMJD2E catalytic domain, FDH-coupled NADH fluorescence (FDH is formaldehyde dehydrogenase); Potency, µM (titrated, usually from 57.1 µM), inactives show at the highest dose activity change, negative = inhibition, most hits filed as inhibitors; hit rate 1.6% among 230,000; AID 2147; active = well fitted inhibition curve with a large enough effect, not every such curve was filed as active; inconclusive = small, poorly fitted or top-dose-only effect, or another doubt; inactive = no such curve, though single readings can be large or run the other way;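 also: 0% = wells with enzyme and -100% = buffer wells without enzyme; nearly all actives have a fitted effect of over 50% in size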
Epigenetic derep: epigenetic control regulation, reporter derepression; Potency, µM (highest dose often 53.9 µM), without a hit: at the highest dose GFP activation, hits mostly activators; AID 1865; murine LDR cells, GFP reporter derepression, 30 h; hit rate 0.2% among 280,000; also: % of control where 0% means no effect; nearly all actives have a fitted effect of over 60% in size
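GFP-positive cell count by laser-scanning cytometry (objects 20–120 um) after 30 h, 37 C compound exposure of murine LDR cells; reporter is CMV-GFP integrated at a silenced locus, inducible by HDAC or DNMT inhibitors.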
KAT2A inh: blocks human GCN5L2 histone acetyltransferase. AID 504327. Potency, µM (doses to about 58.9 µM), for inactives: at the top dose activity change, negative = inhibition, hits mostly inhibitors. hit rate 0.21% among 390,000. GCN5L2 HAT assay, ThioGlo1 CoA-SH fluorescence. Q92830; also: % is scaled to controls: 0 for no effect and ±100 for the full control effect
Target sequence (Q92830 whole entry, looked up): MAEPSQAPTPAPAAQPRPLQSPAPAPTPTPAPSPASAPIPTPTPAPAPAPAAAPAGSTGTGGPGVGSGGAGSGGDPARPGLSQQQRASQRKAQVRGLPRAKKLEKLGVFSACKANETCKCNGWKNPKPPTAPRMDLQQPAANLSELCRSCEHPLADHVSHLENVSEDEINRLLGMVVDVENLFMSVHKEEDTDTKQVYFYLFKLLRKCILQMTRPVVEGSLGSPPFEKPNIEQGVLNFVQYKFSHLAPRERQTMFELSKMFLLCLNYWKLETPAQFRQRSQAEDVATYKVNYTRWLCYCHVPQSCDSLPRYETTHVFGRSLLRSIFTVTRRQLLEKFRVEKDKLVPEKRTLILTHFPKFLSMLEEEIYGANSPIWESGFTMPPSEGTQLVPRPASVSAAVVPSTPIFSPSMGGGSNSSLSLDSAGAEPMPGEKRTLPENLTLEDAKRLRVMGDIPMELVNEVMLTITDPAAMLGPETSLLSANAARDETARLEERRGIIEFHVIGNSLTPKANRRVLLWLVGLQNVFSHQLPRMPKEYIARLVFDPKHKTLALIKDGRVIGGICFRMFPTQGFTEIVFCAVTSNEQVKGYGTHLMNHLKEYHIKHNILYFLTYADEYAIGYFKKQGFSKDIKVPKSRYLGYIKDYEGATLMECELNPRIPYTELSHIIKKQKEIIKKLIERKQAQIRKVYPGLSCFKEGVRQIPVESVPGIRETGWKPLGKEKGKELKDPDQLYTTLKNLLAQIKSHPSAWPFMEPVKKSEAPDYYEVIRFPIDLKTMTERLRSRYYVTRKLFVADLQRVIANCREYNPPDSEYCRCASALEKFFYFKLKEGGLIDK
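GCN5L2 (20 nM) in 50mM HEPES pH 7.5, 0.1mM EDTA, 0.01% Tween-20 preincubated 15 min with compounds at room temperature. Reaction started with H3(1-25) 75uM, acetyl-CoA 70uM, ThioGlo1 50uM; CoA-thiol fluorescence (Ex340/Em540) read at 0 and 20 min.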
Sfp PPTase inh: Sfp phosphopantetheinyl transferase inhibition; Biochemical Sfp PPTase activity, qHTS; Potency, µM, for the others: largest response in the series, negative = inhibition, actives largely listed as inhibitors; hit rate 3.5% among 310,000; AID 1490;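 also: the enzyme is Sfp with the accession as filed and its product quenches rhodamine fluorescence; 0% = enzyme reaction without inhibitor and -100% = no enzyme wells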
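Compounds were incubated with enzyme (final 15 nM) for 15 min at room temperature before substrate addition started the reaction. Fluorescence at 525 nm excitation, 598 nm emission was recorded immediately and after 30 minutes.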
An asterisk follows results filed as active; ? = inconclusive; / = no result shown; [ ] = dose if it differs, or a comment. Only some compounds are listed: those with a hit (about 3.6% of all), similar ones and a draw of the others. Unless noted, calls follow the shape of the dose curve; as a rule, active = well fitted curve in the direction sought with a large enough effect; inconclusive = small, poorly fitted or top-dose-only effect, or another doubt; inactive = no such curve, though single readings can be large; an effect the other way counts as inactive or inconclusive. Potency is read from the fitted curve at half-maximal effect.

SMILES	IMPase Li cell	NPSR antagonist	JMJD2E inh	Epigenetic derep	KAT2A inh	Sfp PPTase inh
OCCCc1ccc(O)c(O)c1	5%	-27%	?	-1%	-2%	50µM*
Cc1ccc(/C=C2/C(=O)NC(=O)N(C)C2=O)cc1	-3%	4%	-12%	-1%	-5%	?
C=CCNC(=S)/N=C/c1c(O)[nH]c(=O)[nH]c1=O	-7%	12%	2.5µM*	6%	-3%	45µM*
CCc1ccccc1N1C(=O)NC(=O)/C(=C\c2cc(C)n(C)c2C)C1=O	-3%	-1%	-23%	0%	-2%	3%
Oc1c(Cl)c(Cl)c(Cl)c(Cl)c1Cl (tested in a mixture with another compound)	-6%	/	/	/	/	/
S=c1[nH]nc(-c2ccco2)n1Cc1ccccc1	8%[38.3 µM]	-15%[46.1 µM]	?	-1%	7%	23%
Cc1ccc(Sc2ccc(C=C3C(=O)N(C)C(=O)N(C)C3=O)o2)cc1	-5%	?	8%	-1%	-11%	8.9µM*
CC1(C)Cc2c(sc3c2C(=O)NC(c2cccnc2)N3)CO1 (stereo unspecified)	10%[38.3 µM]	-1%[46.1 µM]	?	-1%	-2%	40µM*
O=C(O)c1cc[c]([Hg][S]c2ncnc3nc[nH]c23)cc1	8%	/	/	/	/	/
CC(C)c1ccc(-n2c(O)c(/C=N/NC(=O)c3ccccc3O)c(=O)[nH]c2=S)cc1	/	-8%	?	0%	-22%	-30%
CCOC(=O)N(c1ccccc1)P1(=S)OCCO1	6%[38.3 µM]	-8%[46.1 µM]	3%	0%	2%	40µM*
CC(C)(C)c1cc(O)ccc1O	0%	/	/	/	-21%	40µM*
CN(C)CCCc1cccnc1	3%	/	/	/	/	/
CC1=C(C(=O)O)N2C(=O)C(NC(=O)CCCC(=O)O)C2SC1 (stereo unspecified)	4%	-14%	-2%	-1%	-3%	-4%
O=C1NC(=O)C(=O)C(=O)N1	3%	/	?	-1%	-13%	14µM*
[O-]/[N+](=C/c1cccnc1)c1ccc(Br)cc1	-4%[38.3 µM]	?	-3%	0%	-4%	13µM*
CCOc1ccc(N2C(=O)NC(=O)/C(=C\c3ccccc3[N+](=O)[O-])C2=O)cc1	/	0%	-28%	-1%	-5%	45µM*
COc1cc(/C=C2/C(=O)NC(=O)N(c3ccc(C)cc3)C2=O)cc(OC)c1OC	/	6%	?	1%	0%	50µM*
CN1C(=O)NC(=O)/C(=C/c2ccc([N+](=O)[O-])s2)C1=O	/	-36%	22µM*	-7%	-1%	11µM*
Cc1cc(/C=C2/C(=O)NC(=O)N(Cc3ccco3)C2=O)c(C)n1-c1ccccc1O	/	-35%	32µM*	2%	-9%	6%
NC1(P(=O)(O)O)CCCCC1	0%	/	/	/	/	/
CC[C@@]1(O)CC(O)c2c(cc3c(c2O)C(=O)c2c(O)ccc(O)c2C3=O)C1C(=O)OC (stereo partly specified)	38%	/	13µM*	?	-3%	14%
O=C1NC(=O)N(c2ccc(Br)cc2)C(=O)/C1=C/c1ccsc1	4%	-17%	-9%	1%	-3%	32µM*
Cc1cc(/C=C2\C(=O)NC(=O)N(c3ccc(Cl)cc3)C2=O)c(C)n1C	-7%	-1%	1%	3%	-1%	-13%
Cc1ccc2oc(-c3ccccc3)cc(=O)c2c1	18%	/	?	0%	-14%	8%
SMILES	IMPase Li cell	NPSR antagonist	JMJD2E inh	Epigenetic derep	KAT2A inh	Sfp PPTase inh
COc1ccc(-n2c(C)cc(C(=O)C[N+]34CCN(CC3)CC4)c2C)cc1	-16%	4%	22µM*	-2%	-23%	-3%
CC1=NN(c2ccccc2)C(=O)C1/C=C1\C(=O)NC(=O)N(c2ccc(C)c(C)c2)C1=O (stereo unspecified)	8%[38.3 µM]	-15%[46.1 µM]	0%	0%	1%[0.501 µM]	-20%
CCCBr	-1%	/	/	/	/	/
O=C(O)CCC(CP(=O)(O)O)C(=O)O (stereo unspecified)	/	/	/	/	0%	-7%
Cc1cccc(N2C(=O)NC(=O)/C(=C\c3ccc4c(c3)CCCN4Cc3ccccc3)C2=O)c1	1%	-23%	?	1%	-17%	45µM*
Cc1cc(OCC(=O)OC(C)(C)C)c2c3c(c(=O)oc2c1)CCC3	-18%[38.3 µM]	9%[46.1 µM]	4.5µM*	-1%	-1%	-3%

Screens deposited in PubChem by National Center for Advancing Translational Sciences (NCATS).
